An excerpt weighted towards active compounds, which were near 6.2% of everything screened.
KB-V1 MDR tox: kills drug-selected multidrug resistant KB-V1 cells | KB-V1 MDR cells viability, CellTiter-Glo, 72 h | Potency, µM (titrated, usually from 46.1 µM), hits mostly cytotoxic | actives 3.4% (n = 400,000) | AID 1347076; also: % is scaled to controls: 0 for no effect and ±100 for the full control effect; nearly all actives have a fitted effect of over 60% in size
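Cytotoxicity via CellTiter-Glo luminescence after 72 h compound exposure at 37 degrees C. Cells: drug-selected KB-V1 line, DMEM phenol-red free plus 10% FBS. Compounds tested at multiple concentrations; normalized data fitted to concentration-effect curves.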
ATXN2 expr inh: ATXN2 expression inhibition | HEK-293 ATXN2-luciferase reporter, luminescence, 24 h | AID 1745845 | Potency, µM (top dose mostly 57 µM), for the others: top-dose activity change, negative = inhibition, most hits filed as inhibitors | actives 0.72% (n = 360,000); also: % is scaled to controls: 0 for no effect and ±100 for the full control effect; nearly all actives have a fitted effect of over 55% in size
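qHTS (up to 57 uM final) was run with 24 h compound exposure of reporter cells at 37 °C. Each well was multiplexed: SteadyGlo luminescence measured ATXN2-luciferase expression after a fluorogenic Gly-Phe-AFC viability readout (25 uM final).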
HT1080 IDH1KD tx: kills HT-1080 cells with IDH1 knockdown; HT-1080 IDH1 knockdown viability, ATP luminescence, 48 h; Potency, µM (highest dose often 46.1 µM), inactives show top-dose activity, negative = toxicity, hits mostly cytotoxic; actives 2% (n = 360,000);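 also: 0% = DMSO wells and -100% = cell-free medium wells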
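After a 2 h attachment period, IDH1KD HT-1080 cells took pin-transferred compound for 48 h at 37 °C; ATP-based luminescence after 10 min room-temperature reagent incubation reported viability.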
KB-3-1 tox: KB-3-1 parental cell cytotoxicity. KB-3-1 viability, CellTiter-Glo ATP luminescence, 72 h. Potency, µM (titrated, usually from 46.1 µM), usual class: cytotoxic. actives 1.4% (n = 400,000). AID 1347075; also: % is scaled to controls: 0 for no effect and ±100 for the full control effect; nearly all actives have a fitted effect of over 60% in size
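Cytotoxicity measured as CellTiter-Glo luminescence after 72 h at 37 C. Compound titrations were pinned onto drug-naive KB-3-1 parental adenocarcinoma cells grown in DMEM with 10% FBS, and normalized data fitted to concentration-response curves.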
S2 tox: reduces viability in counter-screen for ATXN expression inhibitors. S2 cells (HEK-293 line with an ATXN2-luciferase reporter) viability, CellTiter-Fluor protease fluorescence, 24 h. Potency, µM (series often up to 56.7 µM), most hits filed as cytotoxic. actives 0.49% (n = 400,000). AID 651635; also: nearly all actives have a fitted effect of over 40% in size
HT1080NT lethal: kills 2HG-producing HT-1080-NT fibrosarcoma cells. HT-1080-NT fibrosarcoma viability, CellTiter-Glo ATP luminescence, 48 h. Potency, µM (doses to about 46.1 µM), for inactives: top-dose activity, negative = less viability, most hits filed as cytotoxic. actives 1.6% (n = 360,000). AID 686970;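 also: NT is the 2HG producing partner of a matched IDH1 knockdown line; 0% = DMSO-treated cells and -100% = media-only wells without cells; nearly all actives have a fitted effect of over 55% in size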
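A 48-hour cytotoxicity screen used HT-1080-NT cells plated 2 hours before compound delivery. ATP-based CellTiter-Glo luminescence measured viability, normalized to DMSO and no-cell controls.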
* = called active by the depositor; i = inactive; ? = inconclusive; . = not tested or not shown; [ ] = dose if it differs, or a comment. Calls follow the shape of the dose curve; as a rule, active = well fitted curve in the direction sought with a large enough effect; inconclusive = small, poorly fitted or top-dose-only effect, or another doubt; inactive = no such curve, though single readings can be large; an effect the other way counts as inactive or inconclusive. Potency is read from the fitted curve at half-maximal effect.

SMILES | KB-V1 MDR tox | ATXN2 expr inh | HT1080 IDH1KD tx | KB-3-1 tox | S2 tox | HT1080NT lethal
Cc1ccc(S(=O)Cc2nc(-c3ccc(C(=O)NC(C)c4ccccc4)cc3)oc2C)cc1 (stereo not given) | i | ? | . | i | i | .
COc1ccc(NS(=O)(=O)NC(=O)c2c(C)n(C)c3ccccc23)cc1 | i | 13% | ? | i | i | ?
C=CCn1c(SCC(=O)Nc2sccc2C(N)=O)nc2ccccc2c1=O | 18µM* | -12% | ? | ? | i | ?
CCCCNc1c(-c2cccc(-c3cc(C(C)=O)cs3)c2)nc2cc(C)ccn12 | i | 22µM* | -53% | ? | 11µM* | ?
O=C(Nc1cccc([N+](=O)[O-])c1)Nc1cccc([N+](=O)[O-])c1 | i | 0% | ? | i | i | ?
CCc1ccccc1NC(=O)CSC1=Nc2ccccc2C2=NC(Cc3ccccc3)C(=O)N12 (stereo not given) | ? | 10% | . | i | ? | .
CCc1cnc2c(c1SCC(=O)Nc1ccc(Cl)cc1)c(=O)n(C)c(=O)n2C | i | 10% | . | i | i | .
Cc1c(NS(=O)(=O)c2ccc(C(C)(C)C)cc2)c(=O)n(-c2ccccc2)n1C | i | -6% | . | i | i | .
Cc1cc(C)cc(NC(=S)N=Nc2c(O)n(C)c3ccc(S(=O)(=O)N4CCOCC4)cc23)c1 | i | 0% | -16% | i | ? | -13%
CN(C(=O)CSc1nc2ccc(NC(=O)c3ccco3)cc2s1)c1ccccc1 | i | ? | . | i | . | .
Cc1cccc(CS(=O)(=O)Cc2ccc(C(=O)NCc3ccc(F)cc3)o2)c1 | i | . | . | i | . | .
CCN(CC)C(=O)c1sc2c(c1C)c(=O)n(-c1ccc(OC)cc1OC)c(=O)n2CC(=O)c1ccc(Cl)cc1 | i | -2% | . | i | i | .
CCN(CC)C1=N/C(=C\c2ccc(OC)cc2)C(=O)N1c1ccccc1 | 8.2µM* | 5% | -13% | i | i | -10%
COc1ccc(C(=O)c2cc(OC)c(OC)c(OC)c2)cc1OC | i | -3% | 12µM* | 5.8µM* | ? | ?
CNc1nc(-c2ccc3c(c2)CCN3C(=O)c2cccc(F)c2)cs1 | i | -6% | ? | 15µM* | ? | ?
OCC1OC(n2ccc3c2ncn2ncnc32)C(O)C1O (stereo not given) | 0.65µM* | . | 0.65µM* | ? | i | 0.58µM*
Cc1cc(/C=C(\C#N)C(=O)N2CCCCC2)cc(C)c1O | ? | -1% | 18µM* | 16µM* | i | 16µM*
COc1cc2c(cc1OC)C(C)N(CCN1C(=O)c3ccccc3C1=O)CC2 (stereo not given) | i | . | 0% | i | i | -1%
CCn1c2ccccc2nc2cc3c(cc21)c(Cl)c(=O)c1ccccc13 | i | . | 21µM* | ? | . | ?
CCn1cc2nc(SCc3cccc(C(F)(F)F)c3)n(Cc3ccc(Cl)cc3)c(=O)c2n1 | ? | -3% | . | ? | i | .
O=C(c1cccc(N2C(=O)C3CC=CCC3C2=O)c1)N1CCN(c2ccccc2)CC1 (stereo not given) | 23µM* | -6% | -1% | i | i | -1%
COc1ccc(CN2CCOc3c(cc(-c4cccc(OC)n4)cc3OC)C2)c(O)c1 | . | . | . | . | i | .
CC(=O)OCCN1C(=O)c2c(C)nc3ccc(S(=O)(=O)N4CCOCC4)cc3c2C1=O | . | 2% | . | . | . | .
O=C(Oc1ccc(N(Cc2cccs2)C2=NS(=O)(=O)c3ccccc32)cc1)c1ccccc1 | 16µM* | -7% | -5% | i | i | -4%
Cc1c(C(=O)Oc2cccc3cccnc23)oc2ccccc12 | i | -12% | 23µM* | i | i | 23µM*
SMILES | KB-V1 MDR tox | ATXN2 expr inh | HT1080 IDH1KD tx | KB-3-1 tox | S2 tox | HT1080NT lethal
C#CC[N+](C)(C)CC#Cc1ccccc1 | i | -18% | -5% | ? | i | -19%
CC(=O)OCCNc1cc(Sc2nc3ccccc3[nH]2)c2nonc2c1[N+](=O)[O-] | i | -88% | 18µM* | ? | ? | -37%
CCCn1ccc2c(OCC(=O)Nc3cc(C)ccc3C)cccc2c1=O | i | ? | . | i | i | .
O=C(NC1CCCC1)C(c1ccco1)N(Cc1ccccc1)C(=O)c1csnn1 (stereo not given) | 13µM* | 3% | -5% | i | i | 2%
CCCCCN1C(C(=O)c2ccccc2)=C(NC(=O)c2ccc(C)cc2)c2ccccc2S1(=O)=O | i | -21% | . | ? | i | .
CCCCN(CC)CCNC(=O)CN1C(=O)COc2ccc(S(=O)(=O)N3CCOCC3)cc21 | ? | 6% | . | i | i | .
O=C(CSc1ccccc1)Nc1ccc(-c2nc3ccccc3[nH]2)cc1 | ? | 7% | ? | 21µM* | i | 13µM*
CN1CCN(C(=O)CCN2C(=O)/C(=C\c3ccc(Cl)cc3)SC2=S)CC1 | i | 21% | 0% | i | i | 3%
CCn1c2ccccc2c2cc(NC(=O)c3cccc(OC)c3)ccc21 | ? | 22% | ? | ? | i | 13µM*
CN(C)c1ncnc2c1nnn2C1OC(CO)C(O)C1O (stereo not given) | 1.6µM* | . | 0.46µM* | i | ? | 0.58µM*
COc1ccc2nc(NC(=O)c3ccc([N+](=O)[O-])o3)sc2c1 | ? | 21% | 18µM* | 18µM* | ? | ?
O=C(Nc1ccc(Cl)cn1)C1CCN(c2ncnc3c2nc2n3CCCCC2)CC1 | 21µM* | ? | ? | ? | i | ?
COc1cccc(C(=O)N/N=C(\C)c2ccc(NC(=O)Cc3ccccc3)cc2)c1OC | i | 13% | 1% | i | i | 13%
CCOc1ccc(N2C(=O)N(Cc3ccc(C)cc3C)c3ccccc3S2(=O)=O)cc1 | i | -6% | . | i | i | .
CCn1cc(Cl)c(C(=O)N2N=C(c3ccc4ccccc4c3)CC2c2ccccc2O)n1 (stereo not given) | ? | 18µM* | ? | 21µM* | ? | ?
CCc1noc(C)c1C(=O)OCC(=O)Nc1nc(-c2ccc(F)c(F)c2)cs1 | 2.9µM* | -15% | 2% | i | ? | -13%
Cc1c(C(=O)Nc2nnc(C(F)(F)F)s2)oc2ccccc12 | 18µM* | -18% | -2% | i | i | -14%
O=Cc1cc2ccccc2nc1SCc1ccc(Cl)cc1 | ? | -21% | 7.3µM* | 6.5µM* | ? | 5.2µM*
O=S(Cc1ccc(Br)cc1)Cc1nnc(SCc2ccc(Br)cc2)n1-c1ccccc1 (stereo not given) | 2.9µM* | -35% | ? | 16µM* | i | -5%
CCc1ccc(NC(=O)C(CC)n2c(=O)c(-c3ccccc3NC(C)=O)nc3ccccc32)cc1 (stereo not given) | i | ? | . | i | ? | .
CCCCCc1cc(=O)oc2c(C(CCN3CCCC3)c3cc(OC)c(OC)c(OC)c3)c(OC)cc(OC)c12 (stereo not given) | i | ? | ? | ? | . | ?
